In PubChem BioAssay AID624330 (Southern Research Specialized Biocontainment Screening …, 2012):
Hit rate of the full screen: of about 340,000 compounds, about 2,100 (0.62%) were called active.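 The calls were made as follows: active = first-screen hits whose inhibition reached a set limit at any dose in the follow-up dose series; inconclusive = inhibition above the set first-screen limit but never retested; inactive = the rest.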 Only a sample is shown. Potency and affinity values are given separately.

These compounds were tested against Rac GTPase-activating protein 1 (Homo sapiens) (UniProt Q9H0H5) (assay: blockers of MgcRacGAP-driven Rac1 GTP hydrolysis – biochemical, ADP Hunter fluorescence, primary and confirmatory, confirmation (AID 624330;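 also: fluorescence reports GDP produced by GAP-driven GTP hydrolysis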)). Conditions: MgcRacGAP-stimulated Rac1 GTP hydrolysis, at 30 µM, hits give high values, GST-tagged Rac1 F28L mutant substrate.
Rac GTPase-activating protein 1 (Homo sapiens), sequence (Q9H0H5 whole entry, looked up): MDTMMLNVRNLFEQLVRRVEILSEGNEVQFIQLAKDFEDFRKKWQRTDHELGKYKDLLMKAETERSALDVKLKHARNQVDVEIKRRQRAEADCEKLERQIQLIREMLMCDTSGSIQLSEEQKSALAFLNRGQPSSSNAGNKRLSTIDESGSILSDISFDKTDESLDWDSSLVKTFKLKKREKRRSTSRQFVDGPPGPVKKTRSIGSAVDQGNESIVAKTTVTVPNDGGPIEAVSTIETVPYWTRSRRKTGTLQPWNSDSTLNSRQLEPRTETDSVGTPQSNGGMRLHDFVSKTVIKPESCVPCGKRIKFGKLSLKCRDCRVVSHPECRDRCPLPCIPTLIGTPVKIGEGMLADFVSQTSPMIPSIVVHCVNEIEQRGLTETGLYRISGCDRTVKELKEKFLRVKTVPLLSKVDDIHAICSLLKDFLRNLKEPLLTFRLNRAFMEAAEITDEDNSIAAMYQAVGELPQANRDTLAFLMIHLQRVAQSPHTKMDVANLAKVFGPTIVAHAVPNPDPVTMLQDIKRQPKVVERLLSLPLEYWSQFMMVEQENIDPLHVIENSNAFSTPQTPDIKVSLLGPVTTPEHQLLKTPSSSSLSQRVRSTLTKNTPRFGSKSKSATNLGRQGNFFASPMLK

inhibition, inactive:
COc1ccc(CCNC(=O)CSc2ccccc2)cc1OC -5.12%
CCOC(=O)c1cc(NC(=O)CNCC(c2ccccc2)N(C)C)cc(C(=O)OCC)c1 (stereo not given) 16.1%
COc1ccc(CCNC(=O)Cc2ccccc2)cc1OC 10%
COc1ccc(Cl)cc1NC(=O)CNCC(c1ccccc1)N(C)C (stereo not given) 21.9%
Cc1cc(NC(=O)CNCC(c2ccccc2)N(C)C)c([N+](=O)[O-])cc1C (stereo not given) 13.9%
Cc1ccc(Cl)cc1NC(=O)CNCC(c1ccccc1)N(C)C (stereo not given) 30.3%
COc1ccc(C)cc1S(=O)(=O)N(C)CC(=O)N1CCC(C(N)=O)CC1 -7.33%
O=C(CSCC(=O)OCn1nnc2ccccc2c1=O)Nc1ccc(Cl)cc1 7.19%
CCc1nc(N2CCC3(CC2)OCCO3)c2nnn(Cc3ccccc3)c2n1 0%
CCCn1c(=NC(=O)CCS(=O)(=O)c2ccccc2)sc2cc(S(N)(=O)=O)ccc21 -5.12%
CCC(=O)N1CCC(c2ccc(OC)cc2)=N1 1.71%
CCC(=O)Nc1nnc(S(=O)(=O)N(CC)c2cc(C)cc(C)c2)s1 3.75%
Cc1ccc2nc(-c3ccncc3)c(NC3CCCC3)n2c1 -17.4%
Cc1ccn2c(NC3CCCC3)c(-c3ccsc3)nc2c1 13.1%
O=C(Nc1ccc(Cl)cc1)C1CCN(C(=O)c2cccs2)CC1 6.08%
Cc1ccc2occ(C(c3nnnn3Cc3ccccc3)N3CCOCC3)c(=O)c2c1 (stereo not given) 7.16%
O=[N+]([O-])c1ccc(C=NNC(=S)NN=Cc2ccc([N+](=O)[O-])cc2)cc1 -0.77%
O=C(NN=Cc1ccc(O)cc1)C(=O)NN=Cc1ccc(O)cc1 28.3%
C=C1CC(C(=O)N/N=C/c2ccccc2)C1 11.8%
O=C(NN=Cc1ccc(F)cc1)C1CC1 6.86%
O=C(Nc1cccc(NC(=O)c2ccco2)c1)c1ccc2c(c1)OCCO2 2.32%
O=C(Nc1ccc(NC(=O)c2ccc3c(c2)OCCO3)cc1)c1ccccc1 1.42%
O=C(NC1CCCCCC1)c1ccc[nH]c1=S 5.17%
COc1ccc(NC(=O)CSc2nnc3ccc(-c4cccnc4)nn23)c(OC)c1 -2.52%
COc1ccc(/C=N/N=C2\SCC(=O)N2c2c(C)n(C)n(-c3ccccc3)c2=O)cc1OC 5.82%
O=C1CS/C(=N/N=C/c2ccccc2)N1c1ccc(O)cc1 8.23%
COc1ccc(/C=N\N=C2/SC(CC(=O)O)C(=O)N2c2ccc(O)cc2)cc1OC (stereo not given) 2.46%
COc1ccc(/C=N\N=C2/SC(CC(=O)O)C(=O)N2c2ccc(O)cc2)cc1 (stereo not given) 3.73%
O=C(NCCC1=CCCCC1)C(=O)c1c[nH]c2ccccc12 1.95%
Cc1ccc(S(=O)(=O)[N-]c2nc3ccccc3nc2-[n+]2cc(C)cc(C)c2)cc1 9.42%
COc1ccccc1Oc1nnnn1-c1ccc(C(N)=O)cc1 2.99%
CCn1cc(/C=C(\NC(=O)c2ccccc2F)C(=O)N2CCN(C)CC2)c2ccccc21 19%
C[C@@H]1CN(S(=O)C(C)(C)C)[C@@H](CCO)/C1=C\CCO (stereo not given in full) 8.46%
Cc1ccc2c(Cl)c(C(=O)Nc3cc(C)on3)sc2c1 4.78%
Cc1cc(NC(=O)c2ccccc2)no1 5.35%
Cc1ccc(S(=O)(=O)c2c(COC(=O)c3ccccc3Cl)c(-c3ccccc3)nn2C)cc1 4.7%
Cc1nc2ccc(NC(=O)CCS(=O)(=O)c3ccc(Cl)cc3)cc2s1 -5.04%
CC(C)CC1NC(=O)N(CC(=O)Nc2ccc3c(c2)CCC3)C1=O (stereo not given) 9.25%
O=C(NCCS(=O)(=O)c1ccc(Cl)cc1)c1ccc(F)cc1 2.29%
Cc1c(C(=O)Nc2ccc(S(=O)(=O)Nc3ncccn3)cc2)oc2ccc(F)cc12 -2.01%
CC1CCCCN1Cc1ccc(N)cc1 (stereo not given) 5.78%
O=S1(=O)CCN(Cc2cccnc2)CC1 0.02%
CC1CCCCN1Cc1ccc(N(C)C)cc1 (stereo not given) 9.51%
O=C(O)C1CCN(Cc2cccnc2)CC1 2.37%
COc1ccc(CN(CCc2ccccc2)Cc2ccccc2)cc1OC 28.5%
O=C(O)CSc1nnc(SCc2cccc3ccccc23)s1 4.86%
CCN(CC)C(=O)CSc1nc2c(sc(=S)n2CC)c(=O)n1-c1ccccc1 2.69%
COc1ccc(N2C(=O)NC(=O)C2=O)cc1 6.21%
Cc1ccc(N2C(=O)NC3(CCCCC3)C2=O)cc1 8.08%
COC(=O)[C@@]12CCCN1[C@H](c1ccc(-c3ccc(Cl)c(Cl)c3)cc1)[C@H]1C(=O)N(C)C(=O)[C@H]12 -9.75%
CC(C(=O)Nc1ccc2c(c1)OCO2)N1CCC(N2CCCCC2)CC1 (stereo not given) 26%
CC(=O)c1ccc(N2CCN(C(C)C(=O)Nc3ccc4c(c3)OCCO4)CC2)cc1 (stereo not given) -0.86%
Cc1cnc(NC(=O)[C@H](C)N2C(=O)C3CCCCC3C2=O)s1 (stereo not given in full) 1.01%
CN1CCN(CCC(=O)Nc2ccc(F)c(F)c2)CC1 2.01%
Cc1ccc(NC(=O)C(C)N2CCCC2)cc1Cl (stereo not given) 13.2%
O=C(CN1CCc2ccccc2C1)Nc1ccccc1F 8.8%
Cc1cnc(NC(=O)C(C)N2C(=O)C3CC=CCC3C2=O)s1 (stereo not given) 5.83%
O=C(CN1CCc2ccccc2C1)Nc1ccccc1Cl 9.11%
Cc1cccc(-c2nc(C#N)c(N3CCC(C)CC3)o2)c1 -3.59%
COc1ccccc1/C=N/NC(=O)CC(=O)Nc1ccc(Cl)c(Cl)c1 3.66%
Cc1ccc(S(=O)(=O)NCCC(=O)N2CCN(Cc3ccccc3)CC2)cc1 -1.47%
Cc1ccc(C(=O)OCC(=O)NCc2cccs2)c(C)c1 6.37%
Cc1ccc(Oc2ccccc2NC(=O)CSCC(=O)Nc2cc(C)on2)cc1 3.22%
COc1ccc(S(=O)(=O)N2CCN(C(C)C(=O)Nc3ccc(C(C)C)cc3)CC2)cc1 (stereo not given) 5.24%
CN1CCN(CCNC(=O)Nc2ccccc2C(F)(F)F)CC1 -0.21%
CN1CCN(CC(=O)Nc2ccccc2C(F)(F)F)CC1 28.9%
COc1ccc(NC(=O)NN2CCN(C)CC2)cc1 2.87%
CC1Cc2ccccc2N1C(=O)CSc1nc2ccccc2s1 (stereo not given) 11.8%
CC(C)=NNC(=O)CN1C(=O)NC2NC(=O)NC21 (stereo not given) 6.56%
CC1(C)C2CCC(CN)C1C2 (stereo not given) 5.66%
Cc1nnc2sc(SCC(=O)Nc3cccc(Cl)c3)nn2c1=O 5.95%
COCC(C)n1c(C)cc(C(=O)CSc2nnnn2-c2ccc(O)cc2)c1C (stereo not given) 6.49%
Cc1cc(/C=C2\NC(=S)N(C)C2=O)ccc1N1CCCC1 22.4%
COc1cc(/C=C2\NC(=S)N(C)C2=O)ccc1OCc1ccccc1F -3.41%
O=C(NN=Cc1ccccc1C(=O)O)c1ccc(NS(=O)(=O)c2cccs2)cc1 5.61%
O=C(Cn1ccccc1=O)Nc1ccc(Cl)c(S(=O)(=O)N2CCCCC2)c1 1.69%
c1ccc(-c2csc(-c3cccnc3)n2)cc1 9.56%
Fc1ccc(-c2csc(-c3cccnc3)n2)cc1F 7.05%
Fc1ccccc1-c1csc(-c2cccnc2)n1 -4.78%
NC(=O)c1cc(-c2csc(-c3cccnc3)n2)ccc1O 18.7%
COc1ccc(NC(=O)Nc2cccc3c2O[C@H](CN(C)S(=O)(=O)c2c(C)noc2C)[C@@H](C)CN([C@H](C)CO)C3=O)cc1 6.8%
Fc1ccc(-n2cnnn2)c(F)c1 3.22%
CCCOc1ccc(C(=O)Nc2ccc(N3CCN(C(=O)c4ccco4)CC3)cc2)cc1 3.27%
CCC(C)[C@H](NC(=O)[C@@H]1Cc2ccccc2CN1)C(=O)Nc1ccc2c(c1)OCO2 (stereo not given in full) -13.9%
CCN(CC(=O)Nc1cccc(S(=O)(=O)N2CCCC2)c1)CC(=O)Nc1ccccc1OC 2.96%
COc1cccc(/C=C/C(=O)OCC(=O)Nc2cc(S(=O)(=O)N3CCOCC3)ccc2C)c1 2.2%
COc1cc(/C=C/C(=O)OCC(=O)Nc2cc(S(=O)(=O)N3CCCC3)ccc2Cl)cc(OC)c1OC -3.8%
COc1cccc(/C=C/C(=O)OCC(=O)Nc2ccc(S(=O)(=O)N3CCCC3)cc2)c1 1.91%
CCN(CC)c1ccc(S(=O)(=O)N2CCOCC2)cc1NC(=O)COC(=O)/C=C/c1ccc(C)o1 2.13%
COc1cc(/C=C/C(=O)OCC(=O)Nc2ccc(C)c(S(=O)(=O)N3CCCCC3)c2)ccc1O 13.2%
COc1cccc(NC(=O)CN(C)C(C)C(=O)Nc2ccc(S(=O)(=O)N3CCCC3)cc2)c1 (stereo not given) -2.38%
CCN(CC)c1ccc(S(=O)(=O)N2CCOCC2)cc1NC(=O)COC(=O)/C=C/c1ccccc1 -3.02%
C=CCn1c(C(C)C)nc2ccccc21 4.59%
O=C1CN(C(=O)COC(=O)CCc2ccccc2O)c2ccccc2N1 1.54%
N#CC1(N2CCN(C(=O)c3ccccc3)CC2)CCCCC1 8.68%
